# Compound activity: PubChem BioAssay, several laboratories
# CYP2C9 inh: blocks human cytochrome P450 2C9; P11712; CYP2C9 Supersomes, luciferin-H conversion, luminescence; inhibition, % at 5 µM; 20% of 96,000 active;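 active = blocking of liver enzyme CYP2C9 beyond about 50% at 5 µM, limit read from the data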
# Cav32 inh: blocks human Cav3.2 T-type calcium channel; O95180; Cav3.2-expressing cells, Fluo-4 calcium fluorescence FDSS; active compounds read low; B-score at 10 µM; 4% of 100,000 active; AID 449739;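 active = single-dose well whose peak fluorescence ratio is a statistical outlier from its plate by either plate-standardised score or position-corrected B-score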
# CYP2C19 activ: increases human CYP2C19 enzyme activity | AID 1025 | 96,000 tested, under 10 active | recombinant CYP2C19, luciferin-H EGE luminescence; active compounds read high; 0 = fully inhibited enzyme, 1 = untreated enzyme | activation factor at 5 µM;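 active = activation factor of at least 2 at 5 µM in the primary screen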;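 also: 0 = wells with 2.5 mM tranylcypromine and 1 = vehicle-only wells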
# Target sequence (P33261 whole entry, looked up): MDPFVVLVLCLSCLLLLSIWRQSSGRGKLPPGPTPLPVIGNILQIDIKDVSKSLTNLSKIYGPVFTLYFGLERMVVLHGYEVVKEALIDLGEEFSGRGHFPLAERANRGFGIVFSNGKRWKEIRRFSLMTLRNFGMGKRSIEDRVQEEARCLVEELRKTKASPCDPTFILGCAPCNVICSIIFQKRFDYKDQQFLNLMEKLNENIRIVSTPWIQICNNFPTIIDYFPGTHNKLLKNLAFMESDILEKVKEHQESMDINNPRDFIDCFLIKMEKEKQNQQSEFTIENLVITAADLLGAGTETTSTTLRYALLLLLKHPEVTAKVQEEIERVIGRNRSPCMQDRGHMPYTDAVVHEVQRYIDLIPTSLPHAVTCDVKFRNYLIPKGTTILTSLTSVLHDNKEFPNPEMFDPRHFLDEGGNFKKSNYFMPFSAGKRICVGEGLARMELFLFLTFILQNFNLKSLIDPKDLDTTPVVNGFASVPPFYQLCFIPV
# CYP2C9 activ: activators of human CYP2C9. P11712. recombinant CYP2C9, luciferin-H conversion, luminescence; active compounds read high; factor 1 = untreated enzyme, 0 = blocked. activation factor at 5 µM. 1.4% of 96,000 active. AID 1024;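 active = activation factor of 2 or more for CYP2C9 at a 5 µM dose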;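 also: 0 = sulfaphenazole-blocked wells and 1 = vehicle-only wells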
# CYP2C19 inh: blocks human cytochrome P450 2C19 | CYP2C19 Supersomes, luciferin-H EGE luminescence, 30 min | inhibition, % at 5 µM | 21% of 96,000 active | AID 778;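 active = CYP2C19 inhibition above a set limit at 5 µM in the primary screen, cut at about 50% in these data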;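 also: plate controls were negative control wells for no effect and 2.5 mM tranylcypromine positive control for full effect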
# The depositor's hits bear a star; / = no result given. Compounds with a hit are over-represented: about 27% of the library has one in this group of screens.
SMILES,CYP2C9 inh,Cav32 inh,CYP2C19 activ,CYP2C9 activ,CYP2C19 inh
COc1ccc(NC(=O)C2CCCN2c2ccc(OC)c(OC)c2)cc1OC (stereo unspecified),32,0.38,0.8,0.7,22
O=C1C2C3C=CC(C3)C2C(=O)N1c1ccc2c(c1)OCO2 (stereo unspecified),-8,0.052,0.9,1.1,8
CCn1c(SCC(=O)NCc2ccccc2)nc2c(c1=O)SC(C)C2 (stereo unspecified),61*,0.76,0.7,0.4,30
NS(=O)(=O)c1ccc(NC(=O)CSc2nnc(COc3ccccc3Cl)n2C2CC2)cc1,4,-0.26,1,1,-3
CCC(C)c1ccc(OCCCCN2CCOCC2)cc1 (stereo unspecified),-2,-0.11,0.4,1,57*
O=C(Nc1ccc(-n2cnnn2)cc1)C1CCCN1C(=O)NC1CCCCC1 (stereo unspecified),59*,0.11,0.3,0.4,66*
Cc1cccc(NC(=O)CCOc2ccccc2)c1,-47,0.053,0.5,1.5,49
Cc1ccc(C2C(C(=O)c3cccs3)=C(O)C(=O)N2CCN2CCOCC2)o1 (stereo unspecified),-17,-0.0056,1.2,1.2,-17
CCOCCCNC(=O)C(c1ccc(C)cc1)N(Cc1ccc2c(c1)OCO2)C(=O)c1cnccn1 (stereo unspecified),1,-0.35,0.8,1,17
CCCC(=O)C1=C(O)C(C(=O)OC)C(C)(C)CC1=Nc1cccc2ccccc12 (stereo unspecified),/,-5,/,/,/
Cc1cc(C)c(O)c(-c2cc(C(=O)Nc3ccc(S(=O)(=O)N4CCOCC4)cc3)[nH]n2)c1,31,-0.45,1,0.7,-3
Cc1nc(N2CCCC2)c2nnn(Cc3ccccc3Cl)c2n1,45,0.33,0.1,0.5,91*
CCOc1ccc(OCC)c(NS(=O)(=O)c2cccc3nsnc23)c1,33,-1,0.8,0.7,24
N#Cc1nc(COc2ccc(F)cc2)oc1N1CCCC1,28,-2.3,0,0.7,96*
Cn1nnnc1SCc1cn2cccnc2n1,-16,0.00089,1.2,1.2,-16
O=C1Nc2ccccc2/C1=N\c1sc2c(c1C(=O)Nc1ccccc1)CCCC2,/,-0.62,/,/,/
Cc1ccsc1C(=O)NC(C)c1ccc2c(c1)OCO2 (stereo unspecified),/,-0.019,/,/,/
c1ccc(-n2c(SCc3ccncc3)nnc2-c2ccco2)cc1,76*,1.6,0.4,0.2,59*
Cc1nc2ccccc2cc1OCc1ccccc1,65*,/,0.7,0.4,26
CCOC(=O)c1ccc(-n2c(=S)sc3c(=O)[nH]c(C)nc32)cc1,-14,-0.071,0.9,1.1,6
Cc1csc(Sc2ccc([N+](=O)[O-])cc2C(=O)OCC(=O)NC(=O)NC(C)(C)C)n1,72*,/,0.8,0.3,19
CCc1ccc(OC)c(S(=O)(=O)NCCOc2ccccc2)c1,15,-1.4,0.2,0.8,75*
CSc1nnc(-c2ccc(S(=O)(=O)N3CCOCC3)cc2)n1CC1CCCO1 (stereo unspecified),24,0.23,0.8,0.8,16
O=C(NC1CCCCC1)c1ccc(S(=O)(=O)N2CCCCC2)cc1,/,-0.28,/,/,/
CCn1c(=O)c(C(=O)CN(C)Cc2cccc(OC)c2OC)c(N)n(Cc2ccccc2)c1=O,34,1.1,0.3,0.7,67*
SMILES,CYP2C9 inh,Cav32 inh,CYP2C19 activ,CYP2C9 activ,CYP2C19 inh
COc1ccc(N2CCC(CNS(=O)(=O)c3cccc(C(F)(F)F)c3)C2)cc1 (stereo unspecified),35,-2.2,0.7,0.7,26
Cc1cc2ccccc2n1CCNC(=O)C1CCCC1,52*,/,0.1,0.5,94*
O=C(Oc1ccc(Cl)c2cccnc12)N1CCCCC1,28,-0.084,0.5,0.7,55*
CC(C)NC(=O)CSc1nncn1-c1ccccc1,-7,0.63,1.1,1.1,-7
N#Cc1ccc(CN2CCN(C(=O)c3ccccc3)CC2)c(Cl)c1,36,0.011,0.3,0.6,74*
O=C(Nc1cccc(O)c1)c1cc(S(=O)(=O)N2CCCC2)ccc1Cl,82*,/,0.5,0.2,46
CCc1nnc(NC(=O)CSc2nnc(C)n2Cc2ccccc2)s1,/,0.74,/,/,/
O=C(NCc1ccco1)c1ccc(S(=O)(=O)N2CCCc3ccccc32)cc1,76*,-3.9*,0.3,0.2,67*
COc1ccccc1/C=C/C(=O)c1cc(Br)ccc1OC(=O)c1ccco1,/,-4.5*,/,/,/
O=C(c1ccccc1)N1CCN(c2ccc(NCc3ccc4c(c3)OCO4)cc2)CC1,68*,-2.4,0.6,0.3,44
COc1cc(Br)cc(CN2CCN(C/C=C/c3ccccc3)CC2)c1O,35,-1.6,0.4,0.6,60*
O=C1CC(N(O)c2ccccc2)C(=O)N1Cc1ccccc1 (stereo unspecified),1,-0.18,0.2,1,78*
CN(C(=O)c1cccc(C#N)c1)c1nnc(-c2cnccn2)s1,-5,0.27,0.9,1,9
O=C(CSc1nc(-c2ccco2)cc(C(F)(F)F)n1)Nc1ccc(C(=O)N2CCCCC2)cc1,85*,-1.4,0.4,0.1,55*
COCCn1nnnc1C(C(C)C)N(Cc1cccnc1)Cc1ccccc1Cl (stereo unspecified),43,-0.47,0,0.6,95*
Cc1ccc(CNS(=O)(=O)N(C)C)cc1,12,0.2,0.4,0.9,62*
CCCC(=O)Nc1nc(C)c(-c2csc(Nc3ccc(Cl)cc3)n2)s1,31,-0.42,0.5,0.7,54*
COc1cccc(NC(=O)c2ccc3snnc3c2)c1,/,-1,/,/,/
O=C(NCC(=O)N(Cc1cccs1)C(C(=O)NC1CCCCC1)c1ccncc1)c1ccco1 (stereo unspecified),/,0.58,/,/,/
CC1=C(C(=O)Nc2cccnc2)C(c2cccnc2)n2nc(-c3cccs3)nc2N1 (stereo unspecified),47,-1.1,0.8,0.5,24
COC(=O)c1sccc1NC(=S)N1CCCC(C)C1 (stereo unspecified),19,-0.71,0.9,0.8,7
Nc1nc(SCc2nc3scc(-c4ccccc4)c3c(=O)[nH]2)n[nH]1,50*,1,0.8,0.5,24
Cc1occc1C(=O)Nc1sc2c(c1C(N)=O)CCC(C(C)(C)C)C2 (stereo unspecified),58*,-0.54,0.9,0.4,7
CCOc1ccc(N2CC(C(=O)Nc3ncccc3C)CC2=O)cc1 (stereo unspecified),24,-0.54,1.1,0.8,-6
O=C(c1csc2c1CCCC2)N1CCN(c2ncccn2)CC1,82*,0.22,0.3,0.2,65*
O=C(Nc1ccc2c(c1)OCO2)C1CCN(S(=O)(=O)Cc2ccccc2)CC1,55*,-0.0028,0.5,0.4,46
COc1ccc(N2CCN(Cc3nc4c(c(=O)n(C)c(=O)n4C)n3C(C)C(C)=O)CC2)cc1 (stereo unspecified),9,-0.15,0.8,0.9,15
CC1=C(C(=O)OCc2ccc3c(c2)OCO3)C(c2ccc(Cl)cc2)NC(=O)N1 (stereo unspecified),42,-0.61,0.8,0.6,19
